Laboratory results from the supplement of paper PMC10849652.
Of roughly 7,900 targets only a part is listed; those with a hit were picked by preference. About 0.6% of all pairs of compound and target were hits.

Assays:
Experiment in all cases: log2 fold change, soluble protein after heating vs DMSO (PISA); higher = thermal stabilisation; K562 cells, 10 uM, 30 min; active = over 0.2 and 3.5 SD of the protein, either way, in both replicates (recomputed)
[1] = compound: NC(=O)Nc1cc(-c2cccc(F)c2)sc1C(=O)N[C@H]1CCCNC1
Procedure, shortened: (§1)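 Aliquots of K562 cells (2×10^6 cells/mL) treated with 10 μM compound for 30 min were heated for 3 min over 48°C-58°C. After pooling and extraction in PBS with 0.5% NP-40 at 4°C, soluble protein from a 21,000xg, 90 min spin was quantified by TMTpro 16plex LC-MS/MS with channel sums equalised. Thermal stability is expressed against control samples, from duplicates, as a log2 fold change.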

[2] = compound: NC(=O)c1cnc(N[C@@H]2CCCC[C@@H]2N)nc1Nc1cccc(-n2nccn2)c1
Procedure, shortened: as §1

[3] = compound: NC1(c2ccc(-c3nc4ccn5c(=O)[nH]nc5c4cc3-c3ccccc3)cc2)CCC1
Procedure, shortened: as §1

[4] = compound: NCC(=O)Nc1ccc(-n2nc(C(F)(F)F)cc2-c2ccc3c(ccc4ccccc43)c2)cc1
Procedure, shortened: as §1

[5] = compound: Nc1ccccc1NC(=O)c1ccc(CNC(=O)OCc2cccnc2)cc1 [entinostat]
Procedure, shortened: as §1

[6] = compound: O=C(CCCCCCC(=O)Nc1ccccc1)NO [vorinostat]
Procedure, shortened: as §1

[7] = compound: O=C(CCCCCCNC(=O)c1cnc(N(c2ccccc2)c2ccccc2Cl)nc1)NO [citarinostat]
Procedure, shortened: as §1

[8] = compound: O=C(O)c1ccc2c(c1)nc(Nc1cccc(Cl)c1)c1ccncc12 [silmitasertib]
Procedure, shortened: as §1

[9] = compound: O=C1NC(=O)C(c2cnc3ccccn23)=C1c1cn2c3c(cc(F)cc13)CN(C(=O)N1CCCCC1)CC2
Procedure, shortened: as §1

[10] = compound: c1cc(OCCN2CCCCC2)cc(-c2n[nH]c3ccc(-c4nnc[nH]4)cc23)c1
Procedure, shortened: as §1

Measured: log2 fold change

SQSTM1 (UniProt Q13501)
inactive: [1] -0.036 | [2] -0.12 | [3] -0.068 | [4] -0.079 | [5] 0.051 | [6] 0.007 | [7] 0.081 | [8] 0.056 | [9] 0.019 | [10] -0.094

SYMPK (UniProt Q92797)
Chain of UniProt Q92797 (Q92797 whole entry, looked up): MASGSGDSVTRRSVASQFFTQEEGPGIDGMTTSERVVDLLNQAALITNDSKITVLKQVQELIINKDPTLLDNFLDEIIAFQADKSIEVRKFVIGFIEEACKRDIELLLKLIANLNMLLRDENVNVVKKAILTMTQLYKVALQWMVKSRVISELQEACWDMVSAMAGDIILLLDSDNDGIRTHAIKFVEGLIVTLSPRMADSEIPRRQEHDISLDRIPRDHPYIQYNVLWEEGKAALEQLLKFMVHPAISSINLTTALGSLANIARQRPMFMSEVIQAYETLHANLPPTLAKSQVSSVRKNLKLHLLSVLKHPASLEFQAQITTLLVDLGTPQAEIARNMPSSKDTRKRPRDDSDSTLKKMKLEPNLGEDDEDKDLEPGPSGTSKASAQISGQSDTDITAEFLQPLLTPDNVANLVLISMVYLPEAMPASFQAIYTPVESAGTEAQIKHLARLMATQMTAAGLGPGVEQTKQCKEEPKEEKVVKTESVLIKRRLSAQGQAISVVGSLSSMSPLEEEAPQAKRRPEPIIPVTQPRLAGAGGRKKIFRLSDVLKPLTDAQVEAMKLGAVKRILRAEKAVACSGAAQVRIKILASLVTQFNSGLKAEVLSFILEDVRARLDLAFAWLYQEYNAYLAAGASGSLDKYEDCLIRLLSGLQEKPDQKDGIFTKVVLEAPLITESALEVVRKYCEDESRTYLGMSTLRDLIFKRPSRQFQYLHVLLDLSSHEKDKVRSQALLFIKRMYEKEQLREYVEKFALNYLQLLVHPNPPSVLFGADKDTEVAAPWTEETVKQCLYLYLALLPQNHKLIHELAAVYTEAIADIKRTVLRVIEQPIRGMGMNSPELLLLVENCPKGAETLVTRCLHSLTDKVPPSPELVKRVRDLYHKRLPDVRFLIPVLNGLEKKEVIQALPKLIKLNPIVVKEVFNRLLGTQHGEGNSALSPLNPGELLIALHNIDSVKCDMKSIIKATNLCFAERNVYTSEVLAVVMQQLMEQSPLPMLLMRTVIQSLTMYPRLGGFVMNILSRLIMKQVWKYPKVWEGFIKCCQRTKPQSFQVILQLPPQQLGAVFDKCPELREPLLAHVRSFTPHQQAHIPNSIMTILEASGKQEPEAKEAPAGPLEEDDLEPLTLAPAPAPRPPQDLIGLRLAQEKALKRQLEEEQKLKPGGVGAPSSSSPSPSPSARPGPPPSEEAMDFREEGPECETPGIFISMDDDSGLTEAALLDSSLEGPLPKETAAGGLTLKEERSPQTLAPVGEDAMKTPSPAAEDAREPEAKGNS
inactive: [1] -0.018 | [2] 0.012 | [3] -0.287 | [4] -0.08 | [5] 0.025 | [6] 0.11 | [7] 0.051 | [8] 0.167 | [9] 0.033 | [10] -0.037

TAF9 (UniProt Q16594)
inactive: [1] -0.352 | [2] -0.026 | [3] 0.037 | [4] 0 | [6] 0.002 | [7] -0.043 | [8] -0.039 | [9] -0.022 | [10] 0.055
active: [5] -0.567

TCERG1 (UniProt O14776)
inactive: [1] -0.026 | [2] -0.075 | [3] -0.123 | [4] -0.112 | [5] 0.159 | [6] 0.129 | [7] 0.129 | [8] 0.022 | [9] -0.153 | [10] 0

SPAST (UniProt Q9UBP0)
inactive: [1] 0.027 | [2] -0.003 | [3] -0.12 | [4] -0.109 | [5] 0.075 | [6] 0.033 | [7] 0.058 | [8] 0.028 | [9] -0.035 | [10] -0.029

SMG1 (UniProt Q96Q15)
inactive: [1] -0.073 | [2] -0.111 | [3] -0.101 | [4] -0.073 | [5] -0.097 | [6] -0.012 | [7] 0.024 | [8] 0.142 | [9] 0.013 | [10] -0.187

STK11IP (UniProt Q8N1F8)
inactive: [1] 0.098 | [2] -0.412 | [3] -0.285 | [4] 0.086 | [5] 0.046 | [6] -0.184 | [7] -0.032 | [8] 0.217 | [9] 0.095 | [10] 0.016

SNX1 (UniProt Q13596)
active: [2] -0.375 | [3] -0.336
inactive: [1] -0.01 | [4] 0.011 | [5] 0.121 | [6] 0.147 | [7] 0.054 | [8] -0.062 | [9] -0.04 | [10] -0.094

SRSF6 (UniProt Q13247)
inactive: [1] -0.06 | [2] 0.038 | [3] 0.191 | [4] 0.032 | [5] -0.082 | [6] 0.084 | [7] -0.068 | [8] -0.254 | [9] 0.108 | [10] -0.299

STIM1 (UniProt Q13586)
inactive: [1] -0.032 | [2] -0.074 | [3] -0.075 | [4] -0.117 | [5] 0.011 | [6] 0.022 | [7] -0.013 | [8] 0.007 | [9] -0.054 | [10] -0.04

SORT1 (UniProt Q99523)
Chain of UniProt Q99523 (Q99523 whole entry, looked up): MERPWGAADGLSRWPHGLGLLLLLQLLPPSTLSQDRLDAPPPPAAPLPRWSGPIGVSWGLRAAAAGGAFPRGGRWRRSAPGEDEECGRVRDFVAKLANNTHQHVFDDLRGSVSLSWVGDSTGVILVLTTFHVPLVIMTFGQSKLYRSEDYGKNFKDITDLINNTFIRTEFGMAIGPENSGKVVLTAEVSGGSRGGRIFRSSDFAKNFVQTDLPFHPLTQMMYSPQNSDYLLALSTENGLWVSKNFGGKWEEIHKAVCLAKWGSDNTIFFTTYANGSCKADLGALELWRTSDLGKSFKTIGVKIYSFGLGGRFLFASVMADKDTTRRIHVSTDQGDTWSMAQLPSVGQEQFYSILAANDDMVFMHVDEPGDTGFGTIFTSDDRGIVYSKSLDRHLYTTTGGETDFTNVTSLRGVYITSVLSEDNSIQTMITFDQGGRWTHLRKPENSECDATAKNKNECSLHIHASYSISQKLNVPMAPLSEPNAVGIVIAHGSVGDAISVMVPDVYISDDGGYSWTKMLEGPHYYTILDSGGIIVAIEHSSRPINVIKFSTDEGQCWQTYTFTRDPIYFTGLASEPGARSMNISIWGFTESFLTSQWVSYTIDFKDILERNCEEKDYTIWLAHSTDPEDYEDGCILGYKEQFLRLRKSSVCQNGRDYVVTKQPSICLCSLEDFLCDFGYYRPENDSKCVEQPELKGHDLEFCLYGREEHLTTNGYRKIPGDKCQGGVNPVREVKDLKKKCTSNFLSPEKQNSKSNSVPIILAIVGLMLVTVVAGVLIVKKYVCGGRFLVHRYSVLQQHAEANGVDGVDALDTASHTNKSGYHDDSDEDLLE
active: [3] -0.687
inactive: [1] -0.005 | [2] -0.032 | [4] 0.038 | [5] -0.017 | [6] -0.002 | [7] 0.073 | [8] 0.006 | [9] 0.004 | [10] -0.139

SRI (UniProt P30626)
inactive: [1] -0.014 | [2] 0.081 | [3] -0.04 | [4] 0 | [5] 0.058 | [6] -0.044 | [7] 0.027 | [8] -0.004 | [9] -0.045 | [10] -0.038

THYN1 (UniProt Q9P016)
inactive: [1] 0 | [2] -0.011 | [3] -0.048 | [4] -0.103 | [5] -0.004 | [6] 0.011 | [7] 0.008 | [8] -0.011 | [9] -0.022 | [10] -0.034

STK38L (UniProt Q9Y2H1)
inactive: [1] -0.046 | [2] -0.015 | [3] -0.117 | [4] 0.078 | [5] 0.109 | [6] 0.02 | [7] 0.036 | [8] 0.101 | [9] -0.078 | [10] 0.05

TIMM13 (UniProt Q9Y5L4)
inactive: [1] 0.114 | [2] 0.031 | [3] -0.027 | [4] 0.012 | [5] 0.01 | [6] 0.031 | [7] 0.117 | [8] -0.016 | [9] 0.152 | [10] 0.107

TGFBRAP1 (UniProt Q8WUH2)
Chain of UniProt Q8WUH2 (Q8WUH2 whole entry, looked up): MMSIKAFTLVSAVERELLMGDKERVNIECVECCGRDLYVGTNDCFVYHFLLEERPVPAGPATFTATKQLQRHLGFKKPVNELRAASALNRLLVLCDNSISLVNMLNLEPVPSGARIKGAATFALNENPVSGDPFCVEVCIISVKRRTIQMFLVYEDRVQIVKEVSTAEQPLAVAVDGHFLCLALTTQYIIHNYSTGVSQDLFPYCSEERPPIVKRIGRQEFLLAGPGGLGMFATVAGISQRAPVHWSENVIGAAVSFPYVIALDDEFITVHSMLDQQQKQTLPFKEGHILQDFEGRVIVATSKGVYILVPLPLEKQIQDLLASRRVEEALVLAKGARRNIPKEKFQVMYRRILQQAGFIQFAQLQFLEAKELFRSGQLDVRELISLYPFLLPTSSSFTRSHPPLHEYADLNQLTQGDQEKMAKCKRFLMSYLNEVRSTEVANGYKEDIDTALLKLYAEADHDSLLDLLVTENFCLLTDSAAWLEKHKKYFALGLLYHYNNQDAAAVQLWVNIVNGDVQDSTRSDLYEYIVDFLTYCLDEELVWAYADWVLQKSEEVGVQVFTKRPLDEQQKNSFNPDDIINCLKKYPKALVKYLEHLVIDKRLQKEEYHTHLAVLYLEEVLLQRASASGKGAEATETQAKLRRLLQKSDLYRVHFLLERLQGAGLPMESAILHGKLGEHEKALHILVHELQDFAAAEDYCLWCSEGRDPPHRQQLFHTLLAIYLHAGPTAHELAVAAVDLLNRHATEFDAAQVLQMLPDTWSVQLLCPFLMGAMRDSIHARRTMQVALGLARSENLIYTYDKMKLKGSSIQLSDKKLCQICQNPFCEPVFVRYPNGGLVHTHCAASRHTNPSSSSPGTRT
inactive: [1] 0.065 | [2] -0.03 | [3] -0.209 | [4] -0.006 | [5] -0.013 | [6] 0.256 | [7] -0.367 | [8] 0.056 | [9] 0.069 | [10] 0.013

STARD3NL (UniProt O95772)
Chain of UniProt O95772 (O95772 whole entry, looked up): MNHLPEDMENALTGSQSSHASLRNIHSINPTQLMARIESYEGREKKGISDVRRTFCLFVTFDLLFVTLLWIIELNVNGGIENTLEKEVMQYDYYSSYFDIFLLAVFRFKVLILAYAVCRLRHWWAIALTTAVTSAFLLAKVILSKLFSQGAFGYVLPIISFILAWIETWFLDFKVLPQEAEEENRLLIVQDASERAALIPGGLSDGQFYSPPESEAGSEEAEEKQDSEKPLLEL
active: [3] -0.413
inactive: [1] 0.018 | [2] -0.104 | [4] -0.031 | [5] 0.093 | [6] 0.037 | [7] 0.004 | [8] 0.044 | [9] -0.013 | [10] 0.035

SRSF11 (UniProt Q05519)
inactive: [1] -0.183 | [2] -0.032 | [3] -0.063 | [4] -0.074 | [5] 0.018 | [6] 0.06 | [7] 0.046 | [8] -0.099 | [9] 0.037 | [10] -0.038

STEAP3 isoform 2 (UniProt Q658P3)
inactive: [1] -0.13 | [2] 0.076 | [3] -0.042 | [4] -0.006 | [5] 0.008 | [6] 0.086 | [7] 0.013 | [8] 0 | [9] -0.028 | [10] -0.082

SOAT1 (UniProt P35610)
inactive: [1] -0.073 | [2] -0.049 | [3] -0.171 | [4] -0.045 | [5] 0.029 | [6] -0.063 | [7] 0.112 | [8] 0.084 | [9] -0.098 | [10] -0.185

TCOF1 isoform 4 (UniProt Q13428)
inactive: [1] 0.131 | [2] -0.065 | [3] -0.014 | [4] -0.013 | [5] -0.015 | [6] -0.026 | [7] -0.002 | [8] 0.002 | [9] 0.045 | [10] -0.112

STAT3 (UniProt P40763)
inactive: [1] -0.001 | [2] -0.047 | [3] -0.2 | [4] -0.092 | [5] 0.089 | [6] 0.101 | [7] 0.062 | [8] 0.103 | [9] -0.036 | [10] -0.016

SLC25A42 (UniProt Q86VD7)
inactive: [1] 0.121 | [2] 0.021 | [3] -0.015 | [4] 0.05 | [5] -0.027 | [6] -0.102 | [7] -0.015 | [8] -0.033 | [9] -0.034 | [10] -0.046

TLK1 (UniProt Q9UKI8)
inactive: [1] -0.062 | [2] -0.074 | [3] -0.063 | [4] -0.034 | [5] 0.042 | [6] 0.027 | [7] 0.049 | [8] -0.002 | [9] 0.002 | [10] -0.074

THRAP3 (UniProt Q9Y2W1)
inactive: [1] -0.02 | [2] -0.076 | [3] -0.153 | [4] -0.037 | [5] 0.024 | [6] 0.021 | [7] 0.005 | [8] -0.169 | [9] -0.026 | [10] -0.257

SMAD2 (UniProt Q15796)
Chain of UniProt Q15796 (Q15796 whole entry, looked up): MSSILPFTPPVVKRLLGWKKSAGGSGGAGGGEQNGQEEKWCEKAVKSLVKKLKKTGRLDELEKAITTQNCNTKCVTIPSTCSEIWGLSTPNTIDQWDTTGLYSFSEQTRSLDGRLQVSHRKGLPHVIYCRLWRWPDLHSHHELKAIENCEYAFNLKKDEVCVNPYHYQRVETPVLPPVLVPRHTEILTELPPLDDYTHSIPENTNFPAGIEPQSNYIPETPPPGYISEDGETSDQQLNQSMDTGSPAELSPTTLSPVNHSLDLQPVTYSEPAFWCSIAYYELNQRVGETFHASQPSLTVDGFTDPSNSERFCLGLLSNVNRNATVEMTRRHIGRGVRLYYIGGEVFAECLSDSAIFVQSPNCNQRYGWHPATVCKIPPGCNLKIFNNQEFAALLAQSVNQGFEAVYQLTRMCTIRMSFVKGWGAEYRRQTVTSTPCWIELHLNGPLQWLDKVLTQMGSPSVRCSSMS
inactive: [1] -0.184 | [2] -0.064 | [3] 0.005 | [4] -0.039 | [5] -0.103 | [6] -0.051 | [7] 0.034 | [8] -0.073 | [9] 0.009 | [10] -0.018

SRC isoform 2 (UniProt P12931)
Chain of UniProt P12931 (P12931 whole entry, looked up): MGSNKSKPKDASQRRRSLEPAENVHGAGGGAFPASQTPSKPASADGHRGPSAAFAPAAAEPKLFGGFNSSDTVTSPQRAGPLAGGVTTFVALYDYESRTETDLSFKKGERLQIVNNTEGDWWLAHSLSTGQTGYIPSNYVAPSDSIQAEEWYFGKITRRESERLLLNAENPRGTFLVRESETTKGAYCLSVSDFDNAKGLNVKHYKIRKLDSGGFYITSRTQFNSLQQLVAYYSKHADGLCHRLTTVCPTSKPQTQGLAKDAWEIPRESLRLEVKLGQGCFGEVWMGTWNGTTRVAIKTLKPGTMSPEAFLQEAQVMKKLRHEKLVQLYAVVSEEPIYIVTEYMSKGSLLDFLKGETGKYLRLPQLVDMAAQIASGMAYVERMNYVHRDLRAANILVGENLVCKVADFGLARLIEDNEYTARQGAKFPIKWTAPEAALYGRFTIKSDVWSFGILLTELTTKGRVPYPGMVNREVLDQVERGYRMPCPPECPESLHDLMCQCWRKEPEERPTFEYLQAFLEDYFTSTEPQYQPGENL
active: [1] -0.578
inactive: [2] 0.006 | [3] 0.049 | [4] -0.088 | [5] 0.12 | [6] 0.079 | [7] -0.104 | [8] 0.122 | [9] 0.093 | [10] 0.199

TIMM10B (UniProt Q9Y5J6)
inactive: [1] 0.021 | [2] 0.257 | [3] -0.111 | [4] -0.007 | [5] 0.016 | [6] -0.202 | [7] 0.074 | [8] 0.034 | [9] -0.04 | [10] 0.022

TFRC (UniProt P02786)
Chain of UniProt P02786 (P02786 whole entry, looked up): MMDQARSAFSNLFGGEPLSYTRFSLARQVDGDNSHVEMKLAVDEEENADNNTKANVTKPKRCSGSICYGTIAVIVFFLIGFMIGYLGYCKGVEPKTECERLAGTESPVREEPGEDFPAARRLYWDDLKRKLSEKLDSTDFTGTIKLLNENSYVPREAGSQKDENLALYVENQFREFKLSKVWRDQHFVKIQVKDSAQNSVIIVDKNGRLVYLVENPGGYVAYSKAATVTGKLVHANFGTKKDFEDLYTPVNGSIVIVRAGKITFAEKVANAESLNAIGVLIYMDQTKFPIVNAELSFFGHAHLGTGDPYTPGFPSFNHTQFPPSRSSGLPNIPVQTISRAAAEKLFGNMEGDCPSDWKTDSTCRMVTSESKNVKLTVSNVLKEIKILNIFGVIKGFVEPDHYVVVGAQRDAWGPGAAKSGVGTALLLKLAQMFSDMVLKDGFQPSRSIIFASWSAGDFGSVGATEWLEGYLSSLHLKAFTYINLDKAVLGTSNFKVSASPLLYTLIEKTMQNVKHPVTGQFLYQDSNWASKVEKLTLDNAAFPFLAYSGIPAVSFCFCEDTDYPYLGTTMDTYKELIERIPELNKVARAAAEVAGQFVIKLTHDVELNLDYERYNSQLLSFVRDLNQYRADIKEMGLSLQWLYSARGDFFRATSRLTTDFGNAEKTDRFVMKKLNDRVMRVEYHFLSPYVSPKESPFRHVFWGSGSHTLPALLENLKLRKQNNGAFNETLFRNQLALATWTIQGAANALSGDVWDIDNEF
active: [3] -0.823
inactive: [1] -0.021 | [2] -0.031 | [4] -0.001 | [5] -0.008 | [6] -0.02 | [7] 0.062 | [8] 0.006 | [9] -0.023 | [10] -0.071

THADA (UniProt Q6YHU6)
inactive: [1] 0.004 | [2] -0.085 | [3] -0.147 | [4] -0.082 | [5] 0.014 | [6] -0.001 | [7] 0.121 | [8] -0.061 | [9] -0.025 | [10] -0.013
